Assay results as given in PubChem BioAssay.
Entries with a potency or affinity are not part of this list. Results filed as inconclusive are left out. Calls of active or inactive are those of the source.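 How the source made its calls, unless noted: active means a dose-response fit showing signal loss, with half-maximal concentration no higher than twice the top tested dose; inconclusive means flat fit between 30% and 70% signal loss, or poor fit; inactive means the rest.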

Key:
[1] = Cryptococcus neoformans growth inhibition, dose response, Alamar Blue, cherry-picks (AID 686998;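 active means falling signal with fitted half-maximal potency no higher than twice the top valid tested dose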); settings: 24 h; series mostly up to 35 µM
[2] = inducers of Cryptococcus neoformans cell lysis, dose response, AK release luminescence, cherry-picks (AID 687000;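 active means fitted dose curve reaches 40% lysis signal rise at or below the highest valid concentration tested for that sample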;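 further: luminescent detection of adenylate kinase leaking from lysed yeast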); settings: C. neoformans lysis, adenylate kinase release luminescence, 4 h, 100% = twice the neutral-control signal; series mostly up to 15 µM
[3] = HepG2 cell cytotoxicity, dose response, cytotoxicity control, cherry-picks, set 2 (AID 687002); settings: HepG2 viability, ATP luminescence (CellTiter-Glo), 48 h; series mostly up to 26 µM
[4] = HeLa cell cytotoxicity, dose response, cytotoxicity control, ATP luminescence, cherry-pick samples (AID 687004;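 active means a fitted half-maximal concentration no higher than twice the top valid tested dose, with signal falling as cells die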); settings: HeLa viability, ATP luminescence (CellTiter-Glo), 48 h; series mostly up to 26 µM

Measured: outcome

O=C(C[C@@H]1C[C@@H]2c3cc(NC(=O)C4CCC4)ccc3O[C@@H]2[C@H](CO)O1)NCc1cccc(F)c1
inactive: [1] | [2] | [3] | [4]

CO[C@H]1CC[C@H]2CCOc3c(C#N)cccc3C(=O)N(C)C[C@@H](C)C(=O)N(C)C[C@H]1O2
inactive: [1] | [2] | [3] | [4]

COc1ccc(CN(C)C[C@@H]2Oc3ccc(NC(=O)C4CC4)cc3C(=O)N([C@H](C)CO)C[C@H]2C)cc1
inactive: [1] | [2] | [3] | [4]

CC(C)NC(=O)N1CC[C@@H]2[C@@H](CO)N(C)c3ccc(-c4cccc(F)c4)cc3[C@@H]21
inactive: [1] | [2] | [3] | [4]

COc1cccc(S(=O)(=O)Nc2ccc3c(c2)[C@@H]2C[C@H](CC(=O)NC4CCCCC4)O[C@H](CO)[C@@H]2O3)c1
inactive: [1] | [2] | [3] | [4]

O=C(C[C@@H]1CC[C@H](NC(=O)Cc2ccccn2)[C@H](CO)O1)NCCc1ccccc1
inactive: [1] | [2] | [3] | [4]

Cc1noc(C)c1S(=O)(=O)Nc1ccc2c(c1)C(=O)N([C@H](C)CO)C[C@@H](C)[C@H](CN(C)Cc1ccccc1)OCCCC[C@H](C)O2
inactive: [1] | [2] | [3] | [4]

C[C@H]1CCCCO[C@H](CN(C)C(=O)c2ccncc2)[C@@H](C)CN([C@@H](C)CO)C(=O)c2cc(NC(=O)Cc3ccccc3)ccc2O1
inactive: [1] | [2] | [3] | [4]

CCNC(=O)Nc1ccc2c(c1)C(=O)N(C)[C@H]1CC[C@H](CC(=O)N[C@@H](C)c3ccccc3)O[C@H]1CO2
inactive: [1] | [2] | [3] | [4]
